According to the supplement of paper PMC12067093, “Discovery and optimisation of a covalent ligand for TRIM25 and its application to targeted protein ubiquitination” (Chemical Science, 2025):
Of roughly 21,000 targets only a part is listed; those with the largest changes were picked by preference.

Compound: CC1Cc2ccccc2N1C(=O)C1CCCN(C1)C(=O)CCl (mixture of isomers) [TRIM25 ligand 11 (diastereomer mixture)]
Assay: probe-labelled cysteine peptide fold change vs DMSO (competition) (log2 fold change); higher = less target engagement (more negative = stronger competition)
Conditions: THP-1, incubation time: 4 h
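Also: competitive chemoproteomic profiling in live THP-1 cells with an iodoacetamide desthiobiotin (IA-DTB) probe, comparing probe-labelled peptide intensities in compound-treated cells against DMSO-treated controls.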

Chain of UniProt P35249 (P35249 whole entry, looked up): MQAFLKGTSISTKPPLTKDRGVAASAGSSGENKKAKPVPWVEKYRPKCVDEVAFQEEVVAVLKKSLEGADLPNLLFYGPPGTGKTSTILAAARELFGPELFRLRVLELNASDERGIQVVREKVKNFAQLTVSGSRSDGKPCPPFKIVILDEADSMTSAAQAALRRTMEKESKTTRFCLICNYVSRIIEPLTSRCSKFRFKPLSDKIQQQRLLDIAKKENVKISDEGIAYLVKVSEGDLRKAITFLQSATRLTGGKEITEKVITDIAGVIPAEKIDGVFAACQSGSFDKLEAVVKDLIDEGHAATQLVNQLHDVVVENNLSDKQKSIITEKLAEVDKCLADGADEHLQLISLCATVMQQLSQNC
Chain of UniProt Q9H6Z4 (Q9H6Z4 whole entry, looked up): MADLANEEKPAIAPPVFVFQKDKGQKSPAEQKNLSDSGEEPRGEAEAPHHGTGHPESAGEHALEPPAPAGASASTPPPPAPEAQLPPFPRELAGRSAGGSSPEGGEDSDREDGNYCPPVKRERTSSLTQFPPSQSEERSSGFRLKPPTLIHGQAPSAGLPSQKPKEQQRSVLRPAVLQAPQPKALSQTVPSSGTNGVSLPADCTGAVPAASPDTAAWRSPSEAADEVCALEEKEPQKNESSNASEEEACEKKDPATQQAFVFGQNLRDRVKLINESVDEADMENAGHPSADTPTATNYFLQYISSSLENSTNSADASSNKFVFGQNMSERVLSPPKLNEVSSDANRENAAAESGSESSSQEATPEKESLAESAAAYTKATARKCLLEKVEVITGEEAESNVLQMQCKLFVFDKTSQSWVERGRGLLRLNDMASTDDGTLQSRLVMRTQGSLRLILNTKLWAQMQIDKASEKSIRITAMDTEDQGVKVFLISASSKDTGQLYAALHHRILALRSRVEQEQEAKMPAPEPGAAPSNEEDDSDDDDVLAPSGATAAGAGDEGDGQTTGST
Chain of UniProt Q15008 (Q15008 whole entry, looked up): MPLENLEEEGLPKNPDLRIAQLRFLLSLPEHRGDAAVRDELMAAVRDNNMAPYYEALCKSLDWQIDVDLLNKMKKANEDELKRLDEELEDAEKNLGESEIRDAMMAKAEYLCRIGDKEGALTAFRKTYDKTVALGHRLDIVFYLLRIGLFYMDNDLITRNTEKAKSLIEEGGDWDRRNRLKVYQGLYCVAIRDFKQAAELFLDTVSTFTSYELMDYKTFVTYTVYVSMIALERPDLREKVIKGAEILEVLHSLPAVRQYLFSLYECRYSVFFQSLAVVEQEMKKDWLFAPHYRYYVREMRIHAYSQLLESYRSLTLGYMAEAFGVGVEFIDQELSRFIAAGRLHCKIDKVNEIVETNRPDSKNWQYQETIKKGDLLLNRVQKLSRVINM
Chain of UniProt Q3YEC7 (Q3YEC7 whole entry, looked up): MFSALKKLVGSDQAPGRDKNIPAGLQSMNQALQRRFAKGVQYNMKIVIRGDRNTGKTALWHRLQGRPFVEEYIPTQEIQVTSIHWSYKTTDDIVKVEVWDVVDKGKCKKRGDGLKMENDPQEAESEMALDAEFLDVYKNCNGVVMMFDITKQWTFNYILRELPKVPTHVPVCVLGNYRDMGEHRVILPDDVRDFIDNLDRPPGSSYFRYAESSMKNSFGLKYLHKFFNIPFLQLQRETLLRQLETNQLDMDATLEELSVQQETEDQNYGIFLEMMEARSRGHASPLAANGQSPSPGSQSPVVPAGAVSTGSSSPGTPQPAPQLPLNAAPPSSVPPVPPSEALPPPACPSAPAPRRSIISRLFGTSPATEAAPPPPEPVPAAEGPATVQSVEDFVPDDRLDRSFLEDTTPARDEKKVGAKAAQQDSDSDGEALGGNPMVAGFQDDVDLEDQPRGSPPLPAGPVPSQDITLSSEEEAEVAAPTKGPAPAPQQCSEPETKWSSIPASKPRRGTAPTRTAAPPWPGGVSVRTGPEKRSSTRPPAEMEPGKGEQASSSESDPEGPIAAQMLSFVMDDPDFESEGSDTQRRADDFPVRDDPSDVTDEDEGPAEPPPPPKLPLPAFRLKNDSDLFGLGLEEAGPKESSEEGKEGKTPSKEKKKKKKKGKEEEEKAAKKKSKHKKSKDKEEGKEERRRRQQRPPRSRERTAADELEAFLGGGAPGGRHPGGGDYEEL
Chain of UniProt O60216 (O60216 whole entry, looked up): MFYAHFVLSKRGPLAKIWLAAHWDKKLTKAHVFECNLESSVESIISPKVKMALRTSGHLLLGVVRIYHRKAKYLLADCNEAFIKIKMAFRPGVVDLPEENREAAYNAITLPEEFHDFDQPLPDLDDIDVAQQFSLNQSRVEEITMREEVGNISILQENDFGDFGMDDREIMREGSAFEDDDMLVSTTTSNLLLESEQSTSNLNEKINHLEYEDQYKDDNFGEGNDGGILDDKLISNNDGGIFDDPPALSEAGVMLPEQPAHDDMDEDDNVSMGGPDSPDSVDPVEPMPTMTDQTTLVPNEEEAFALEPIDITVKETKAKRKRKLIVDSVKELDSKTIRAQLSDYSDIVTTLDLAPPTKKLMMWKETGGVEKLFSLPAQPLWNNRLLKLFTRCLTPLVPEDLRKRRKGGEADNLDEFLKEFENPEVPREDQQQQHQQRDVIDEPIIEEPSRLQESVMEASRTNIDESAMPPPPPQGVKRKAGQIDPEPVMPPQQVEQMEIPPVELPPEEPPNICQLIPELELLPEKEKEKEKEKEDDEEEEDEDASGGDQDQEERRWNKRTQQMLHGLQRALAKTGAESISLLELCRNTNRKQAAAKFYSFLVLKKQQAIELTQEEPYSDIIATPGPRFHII
Chain of UniProt Q9H4A4 (Q9H4A4 whole entry, looked up): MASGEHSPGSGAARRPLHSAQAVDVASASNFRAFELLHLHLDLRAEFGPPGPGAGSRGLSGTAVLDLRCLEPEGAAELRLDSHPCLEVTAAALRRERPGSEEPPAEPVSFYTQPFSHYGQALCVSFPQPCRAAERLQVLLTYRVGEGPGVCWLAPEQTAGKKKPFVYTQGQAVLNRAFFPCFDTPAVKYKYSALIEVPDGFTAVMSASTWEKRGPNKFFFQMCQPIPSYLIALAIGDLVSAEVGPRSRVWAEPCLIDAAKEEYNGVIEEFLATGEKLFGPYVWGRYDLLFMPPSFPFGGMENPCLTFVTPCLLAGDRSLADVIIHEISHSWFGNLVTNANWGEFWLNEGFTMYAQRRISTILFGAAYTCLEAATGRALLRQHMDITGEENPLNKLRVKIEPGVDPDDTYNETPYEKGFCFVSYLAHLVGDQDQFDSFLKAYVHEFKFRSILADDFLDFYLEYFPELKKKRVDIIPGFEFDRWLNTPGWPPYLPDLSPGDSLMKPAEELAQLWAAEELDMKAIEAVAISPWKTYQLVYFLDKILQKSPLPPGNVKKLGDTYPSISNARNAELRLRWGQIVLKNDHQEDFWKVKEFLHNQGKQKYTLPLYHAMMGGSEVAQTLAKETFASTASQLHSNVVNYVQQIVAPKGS
Chain of UniProt Q9NW64 (Q9NW64 whole entry, looked up): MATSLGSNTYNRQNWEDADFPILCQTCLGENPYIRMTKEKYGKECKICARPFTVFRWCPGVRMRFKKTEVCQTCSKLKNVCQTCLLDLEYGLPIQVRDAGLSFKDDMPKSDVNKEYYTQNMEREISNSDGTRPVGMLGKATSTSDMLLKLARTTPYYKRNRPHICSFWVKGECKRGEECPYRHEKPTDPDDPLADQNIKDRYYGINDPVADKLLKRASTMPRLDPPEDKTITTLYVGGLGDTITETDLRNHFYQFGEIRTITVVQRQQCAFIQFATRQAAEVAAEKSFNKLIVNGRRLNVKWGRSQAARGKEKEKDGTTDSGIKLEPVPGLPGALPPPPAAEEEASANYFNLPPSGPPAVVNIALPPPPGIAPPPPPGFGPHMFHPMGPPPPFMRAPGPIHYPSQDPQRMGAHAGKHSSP
Chain of UniProt Q06323 (Q06323 whole entry, looked up): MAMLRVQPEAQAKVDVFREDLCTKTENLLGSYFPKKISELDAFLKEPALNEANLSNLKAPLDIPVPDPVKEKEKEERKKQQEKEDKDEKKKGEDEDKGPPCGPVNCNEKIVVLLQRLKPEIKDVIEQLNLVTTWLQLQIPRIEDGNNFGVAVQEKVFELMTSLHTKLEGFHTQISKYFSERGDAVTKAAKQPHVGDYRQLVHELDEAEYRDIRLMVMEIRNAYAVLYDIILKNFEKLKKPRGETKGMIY
Chain of UniProt Q9P258 (Q9P258 whole entry, looked up): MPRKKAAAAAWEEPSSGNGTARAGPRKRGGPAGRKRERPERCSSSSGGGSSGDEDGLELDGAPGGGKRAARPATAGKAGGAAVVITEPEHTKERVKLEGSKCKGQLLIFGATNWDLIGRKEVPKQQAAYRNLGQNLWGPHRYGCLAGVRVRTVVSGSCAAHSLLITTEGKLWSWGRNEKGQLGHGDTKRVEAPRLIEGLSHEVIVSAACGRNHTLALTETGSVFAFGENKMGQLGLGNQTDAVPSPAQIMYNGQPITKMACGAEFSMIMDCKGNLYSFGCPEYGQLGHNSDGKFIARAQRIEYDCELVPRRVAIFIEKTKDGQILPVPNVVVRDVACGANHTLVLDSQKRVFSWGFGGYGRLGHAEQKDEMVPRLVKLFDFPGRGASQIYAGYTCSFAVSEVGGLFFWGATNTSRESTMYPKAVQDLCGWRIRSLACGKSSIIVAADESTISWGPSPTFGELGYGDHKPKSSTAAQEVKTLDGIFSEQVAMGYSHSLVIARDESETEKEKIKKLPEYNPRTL

Target | probe-labelled cysteine peptide fold change (10 µM) | probe-labelled cysteine peptide fold change (50 µM)
RABL6_Q3YEC7_172_VPTHVPVCVLGNYR (UniProt Q3YEC7) | 0.0329 | 0.101
RANBP3_Q9H6Z4_249_NESSNASEEEACEK (UniProt Q9H6Z4) | 0.387 | -0.572
RCC2_Q9P258_280_GNLYSFGCPEYGQLGHNSDGK (UniProt Q9P258) | 0.288 | -0.207
RBM22_Q9NW64_74_TEVCQTCSK (UniProt Q9NW64) | -0.0386 | -0.0803
PSME1_Q06323_101_KKGEDEDKGPPCGPVNCNEK (UniProt Q06323) | -0.56 | -0.596
RAI1_Q7Z5J4_899_APLICTK (UniProt Q7Z5J4) | -0.024 | -0.376
RAD21_O60216_35_AHVFECNLESSVESIISPK (UniProt O60216) | 0.0257 | 0.111
RFC4_P35249_180_FCLICNYVSR (UniProt P35249) | -0.16 | -0.0464
PSMD6_Q15008_188_VYQGLYCVAIR (UniProt Q15008) | -0.0246 | 0.231
RNPEP_Q9H4A4_85_LDSHPCLEVTAAALR (UniProt Q9H4A4) | 0.0713 | -0.0588
